Most compounds without a hit are left out; they make up all but 12% or so of the library.
G9a block: G9a (human) methyltransferase inhibition; Q96KQ7; G9a H3K9 monomethylation, AlphaScreen, 2 h; Potency, µM (top dose mostly 102 µM), for the others: at the top dose activity, negative = inhibition, most hits filed as inhibitors; 350,000 tested, 8.8% active; AID 504332; note: % is set by controls: 0 for no effect and ±100 for the full control effect; nearly all actives have a fitted effect of over 75% in size
Target sequence (Q96KQ7 913-1193 limits assumed): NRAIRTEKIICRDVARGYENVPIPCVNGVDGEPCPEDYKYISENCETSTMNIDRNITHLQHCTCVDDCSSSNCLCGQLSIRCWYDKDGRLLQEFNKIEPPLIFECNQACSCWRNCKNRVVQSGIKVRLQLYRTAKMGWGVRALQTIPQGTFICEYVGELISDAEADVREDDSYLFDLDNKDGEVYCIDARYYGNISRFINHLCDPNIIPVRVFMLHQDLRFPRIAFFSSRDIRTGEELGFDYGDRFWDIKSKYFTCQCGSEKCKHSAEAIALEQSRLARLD
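Step 1: enzyme (final 20 nM) with compound, 15 min RT. Step 2: substrate peptide 500 nM and SAM 20 uM, 2 h RT. Step 3: anti-H3K9me1 antibody and AlphaScreen beads, 10 min, then plate read.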
BAZ2B block: blocks human BAZ2B; AID 504333; AlphaScreen BAZ2B-H3K14Ac peptide displacement; 360,000 tested, 4.4% active; Potency, µM (top dose mostly 114 µM), without a hit: top-dose activity change, negative = inhibition, hits mostly inhibitors; note: % is set by controls: 0 for no effect and ±100 for the full control effect; nearly all actives have a fitted effect of over 60% in size
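Inhibition is scored as reduced AlphaScreen emission. The BAZ2B/b-H3(5-23)K14Ac complex (50 nM each) in PBS pH 7.4, 0.01% Tween-20 meets compound (up to 110 uM) for 30 min at RT before bead addition.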
JMJD2A Tudor inh: JMJD2A Tudor domain (human) inhibition; O75164; AlphaScreen JMJD2A-Tudor / H3K4me3 peptide binding; Potency, µM (series often up to 114 µM), for the others: at the top dose activity change, negative = inhibition, actives largely listed as inhibitors; 390,000 tested, 4.4% active; note: % is set by controls: 0 for no effect and ±100 for the full control effect; nearly all actives have a fitted effect of over 50% in size
Sfp PPTase inh: inhibitors of Bacillus subtilis Sfp phosphopantetheinyl transferase; Q9F4F7; Biochemical Sfp PPTase activity, qHTS; Potency, µM, for the others: largest response in the series, negative = inhibition, most hits filed as inhibitors; 310,000 tested, 3.5% active;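 note: the enzyme is Sfp with the accession as filed and its product quenches rhodamine fluorescence; 0% = enzyme reaction without inhibitor and -100% = no enzyme wells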
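After 15 min at room temperature with compound, 15 nM Sfp received 5 uM rhodamine-CoA plus 12.5 uM BHQ-2-ybbR (50 mM Hepes pH 7.6, 10 mM MgCl2). Rate came from the fluorescence difference over 30 min, ex 525/em 598 nm.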
HP1b chromo inh: inhibitors of HP1-beta chromodomain binding to methylated histone tails; Potency, µM (top dose mostly 114 µM), for the others: at the highest dose activity change, negative = inhibition, actives largely listed as inhibitors; AlphaScreen HP1-beta / biotin-H3K9me3 peptide binding; P83916; 390,000 tested, 0.56% active; note: nearly all actives have a fitted effect of over 70% in size
Target sequence (P83916 whole entry, looked up): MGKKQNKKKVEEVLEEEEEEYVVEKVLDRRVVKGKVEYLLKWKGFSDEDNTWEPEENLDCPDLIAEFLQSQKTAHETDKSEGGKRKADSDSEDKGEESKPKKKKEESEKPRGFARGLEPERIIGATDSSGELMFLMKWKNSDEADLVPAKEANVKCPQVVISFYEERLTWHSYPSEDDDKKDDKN
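AlphaScreen: HP1-beta (50 nM) preformed 30 min with biotin-H3(1-18)K9me3 peptide (50 nM) in PBS pH 7.4, 0.01% Tween-20. Compound added for 30 min at RT, then streptavidin donor/nickel chelate acceptor beads (10 ug/mL) for 30 min.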
L3MBTL1 block: blocks human L3MBTL1. 230,000 tested, 0.66% active. AlphaScreen L3MBTL1–H3K9me1 peptide binding. Potency, µM (top dose mostly 57.1 µM), inactives show at the top dose activity, negative = inhibition, usual class: inhibitors; note: % is set by controls: 0 for no effect and ±100 for the full control effect; nearly all actives have a fitted effect of over 60% in size
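Read-out is AlphaScreen signal from streptavidin donor and nickel chelate acceptor beads (10 ug/mL final each) bridging L3MBTL1 (50 nM) and biotinylated K9-monomethylated H3(1-15) peptide (75 nM), after 30 min compound exposure at room temperature.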
* = called active by the depositor; ? = inconclusive; . = no result given; [ ] = dose if it differs, or a comment. Calls come from the whole dose curve; as a rule, active = well fitted curve in the direction sought with a large enough effect; inconclusive = small, poorly fitted or top-dose-only effect, or another doubt; inactive = no such curve, though single readings can be large; an effect the other way counts as inactive or inconclusive. Potency is the fitted concentration of half-maximal effect.

SMILES | G9a block | BAZ2B block | JMJD2A Tudor inh | Sfp PPTase inh | HP1b chromo inh | L3MBTL1 block
CCCNCC(=O)Nc1cccc(S(=O)(=O)NC2=NCCCCC2)c1 | . | . | 1µM* | . | ? | -4%
Cc1ccn2c(=O)cc(C)nc2c1 | -29% | -13% | -10% | 6% | 15% | .
Cc1cc(C(=O)Nc2ccc3ccccc3c2)c(C)o1 | 4% | -26% | -4% | 19% | 45% | .
CCOc1ccc(NCC2CCOC(C)(C)C2)cc1 (stereo unspecified) | 7.1µM* | ? | -36% | -1% | -6% | -8%
COc1ccc(CCNC(=O)c2ccc3c(c2)N(Cc2ccc(F)cc2)C(=O)CS3)cc1OC | ? | 13% | -34% | . | 59% | .
N#CC1=C(N)N(c2ccccc2C#N)C2=C(C(=O)CCC2)C1c1ccsc1 (stereo unspecified) | ? | 56µM* | -33% | 1% | 10% | 12%[11.4 µM]
CCC1Oc2ccccc2N(CC(=O)NC2CCCC2)C1=O (stereo unspecified) | 5% | 0% | -2% | 4% | 3% | .
Clc1cccc(-c2nnc(SCc3nc4ccccc4[nH]3)n2Cc2ccco2)c1 | 40µM* | ? | ? | 8% | -5% | -12%
COc1ccc(C(C[N+](=O)[O-])c2c(C)cc3ccccn23)c(OC)c1 (stereo unspecified) | 40µM* | -39% | -23% | -19% | -17% | .
O=C(NCCC1=CCCCC1)c1cc(S(=O)(=O)N2CCOCC2)ccc1F | ? | -6% | -15% | . | 2% | -4%
O=c1c2c([N+](=O)[O-])cc([N+](=O)[O-])cc2sn1-c1ccc(Br)cc1 | 1.4µM* | 5µM* | 18µM* | 8.9µM* | 7.9µM* | -18%
Cc1ccc2[nH]c3c(c2c1)CN(C(=O)CN1CCCCC1)CC3 | 50µM* | ? | -14% | 15% | 14% | .
Cc1nc(C(Cl)(Cl)Cl)nc2[nH]ccc(=O)c12 | -8% | -30% | 11µM* | 16% | -10% | -5%
O=C(NCCCn1ccnc1)C(=O)NCC(c1cccnc1)N1CCN(c2ccc(F)cc2)CC1 (stereo unspecified) | 50µM* | 50µM* | -34% | -26% | 28% | -17%
CCCCC(CC)C/C=C1\CC(C(=O)OCC)Oc2ccccc21 (stereo not drawn) (tested in a mixture with another compound) | 67% | . | . | 10% | . | .
CSCCC(NC(=O)c1cccc(S(=O)(=O)N2CCOCC2)c1)C(=O)Nc1ccc(F)cc1 (stereo unspecified) | 7.1µM* | -3% | -19% | 10% | 17% | 1%
Cc1sc2nc(CSc3ccc([N+](=O)[O-])c(C(F)(F)F)c3)[nH]c(=O)c2c1C | ? | -36% | -21% | 56µM* | 16% | -10%
CS(=O)(=O)N(Cc1ccccc1)c1ccc(C(=O)N2CCN(c3cccc(Cl)c3)CC2)cc1 | 11%[59 µM] | 1% | -21% | 8% | 10% | .
Nn1cnnc1N/N=C/c1ccc(F)cc1 | 45µM* | 2% | -11% | 56µM* | 65% | -2%
CC1(C)S[C@@H]2[C@H](NC(=O)COc3ccccc3)C(=O)N2[C@H]1C(=O)O | 33%[59 µM] | . | . | -4% | . | .
CC(=O)NNC(=O)c1ccncc1 | -5%[59 µM] | 4% | -7% | 12% | 50% | 14%
Cc1nnc(C)n1/N=C/c1cccc([N+](=O)[O-])c1 | 2% | -4% | 8% | 7% | 35% | 25%
CN1CCN(NS(=O)(=O)c2ccc(Cl)s2)CC1 | 1.6µM* | 8% | -12% | -11% | 19% | 5%
COc1cccc(CN(C(=O)c2cccs2)C2CCS(=O)(=O)C2)c1 (stereo unspecified) | 20% | -14% | 56µM* | 11% | 10% | .
O=C(Nc1ccc(Cl)cc1)N1CCN(c2ccc3nnc(-c4ccc(F)cc4)n3n2)CC1 | 6%[59 µM] | 11% | -17% | -10% | 13% | -9%
SMILES | G9a block | BAZ2B block | JMJD2A Tudor inh | Sfp PPTase inh | HP1b chromo inh | L3MBTL1 block
CCCCCn1c(CN2CCN(c3cccc(Cl)c3)CC2)nc2c1c(=O)n(C)c(=O)n2C | 45µM* | ? | -35% | -14% | -8% | -6%
COc1cc(/C=C2\SC(=S)N(C(Cc3ccccc3)C(=O)O)C2=O)ccc1O (stereo unspecified) | . | 35µM* | -32% | ? | ? | -12%
COc1ccc(NS(=O)(=O)c2ccc(-n3cccn3)cc2)cc1OC | -3%[59 µM] | -1% | -2% | . | 12% | .
Cc1cc(Cl)ccc1OCc1n[nH]c(=S)n1C1CCCCC1 | ? | ? | -34%[57.1 µM] | 10% | -10% | -7%
COc1ccc(-n2c(C)cc(/C=C3\SC(=S)N(Cc4ccco4)C3=O)c2C)cc1 | 25µM* | ? | ? | -4% | -5% | -10%
COc1ccccc1/C=N/NC(=Nc1ccc(C)cc1)c1nc2ccccc2s1 | -10%[0.0925 µM] | -7% | . | -3% | . | -1%
O=C1c2ccccc2NC(c2cn[nH]c2-c2ccc(Cl)cc2)N1O (stereo unspecified) | 28µM* | -34% | ? | -3% | 42% | 8%
CC(C)C1=CC2=CC[C@@H]3[C@](C)(CCC[C@@]3(C)C(=O)O)[C@H]2CC1 | ? | . | . | -4% | . | .
O=C(COc1ccc(F)cc1Cl)Nc1ccc(S(=O)(=O)Nc2nccs2)cc1 | 32µM* | -2% | -24% | . | 5% | -2%
CCCc1cc(CN2CCOCC2)c(O)c(CN2CCOCC2)c1O | . | . | 11µM* | . | 25µM* | .
C=CCn1c(CCc2cc(C(C)(C)C)c(O)c(C(C)(C)C)c2)n[nH]c1=S | 2µM* | -29% | ? | 13% | -15% | -10%
O=c1c(O)c(-c2cccs2)oc2ccccc12 | 18µM* | 9% | -7% | 7% | 27% | 21%
CCC1=NN2C(=N)/C(=C\c3cccn3-c3ccc(C)c(C)c3)C(=O)N=C2S1 | -33% | -22% | ? | -23% | 14% | -25%
Cn1c(=O)c(Oc2ccc(Cl)cc2)c(O)c2ccccc21 | 79µM* | 3% | -1% | 13% | 34% | 2%
Cc1ccc(-n2ccnc2SCC(=O)c2c(N)n(C3CC3)c(=O)[nH]c2=O)cc1C | ? | -4% | -8% | . | 31% | -1%
CC[n+]1c(C=C2C=C(C)OC(C)=C2)sc2ccccc21 | -24% | -31% | -23% | 1% | 33% | -1%
O=C(Cn1cnc2onc(-c3ccc(F)cc3)c2c1=O)Nc1ccc(F)c(Cl)c1 | -7%[59 µM] | 9%[57.1 µM] | -10% | . | 27% | .
S=c1[nH]ccc2ccccc12 | . | . | -17% | . | 28% | .
Cc1ccc(S(=O)(=O)CCC(=O)c2ccc(O)cc2O)cc1 | 40µM* | 9% | -22% | -11% | 63% | 4%

Screening results from PubChem BioAssay.
